PubChem BioAssay
Results with a measured potency or affinity are listed apart. Results filed as inconclusive are left out. Activity calls are given as the source filed them. Unless noted, how the calls were made is not given here.

How the values were obtained:
[1] = RMG-1 ovarian cancer cell viability loss – cherry-pick, dose response (AID 687029;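 active means signal drop whose fitted half-maximal concentration is at most twice the top valid dose, in every test run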;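 further: cells exposed to compound for 96 hours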)
[2] = IOSE-T80 viability loss, PAX8-independent line – cell-based, cherry-pick, selectivity assay for PAX8 inhibitor project, dose response (AID 687032;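 active means fitted half-maximal concentration for viability loss no higher than twice the top valid dose, in every repeat run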;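 further: cells exposed to compound for 96 h before reading; 0% = neutral control wells and -100% = 2 µM mitoxantrone kill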)
[3] = CMV-driven luciferase expression suppression in HEK293 – cell-based, luminescence, dry powder, counter-screen for Pax8 inhibitor project, dose response (AID 743020;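 active means signal-lowering compounds whose fitted half-maximal concentration is at or below twice the top tested dose in every run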;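 further: HEK293 cells stably expressing the CMV luciferase reporter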)
[4] = general cell-killing toxicity readout – plate reader, dry powder samples, cytotoxicity control for PAX8 inhibitor project, dose response (AID 743021)
[5] = IGROV1 cell killing – plate reader, dry powder samples, PAX8 inhibitor project, dose response (AID 743043);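 further: more negative means fewer viable cells or more cytotoxicity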
[6] = OVCAR-3 cell viability loss – plate reader, dry powder samples, PAX8 inhibitor project, dose response (AID 743044); details: max activity: at 35 µM, active compounds read low unless noted
[7] = toxicity toward immortalized ovarian surface epithelium – cell-based, plate reader, dry powder samples, cytotoxicity control for PAX8 inhibitor project, dose response (AID 743045);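 further: 0% = neutral control median and -100% = positive control median; more negative values mean more cell killing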
[8] = A2780 cell killing – plate reader, dry powder samples, cytotoxicity control, dose response (AID 743046);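 further: 0% = neutral control wells and -100% = cytotoxic reference compound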

Measured: max activity

C=CC[C@H](CC(=O)N(CCO)Cc1ccccc1)C(=O)N[C@@H](COC(=O)[C@H](CC=C)CC(=O)OC(C)(C)C)Cc1c[nH]c2ccccc12
inactive: [1] | [2] | [3] | [4]

CCN(c1nc(N)c(C(=O)N=C(N)N)nc1Cl)C(C)C
inactive: [1] | [2] | [3] | [4]

Cc1cccc(NCc2ccc(O)c3ncccc23)c1C
inactive: [1] | [2] | [3] | [4]

N#Cc1ccc(NC(=O)COC(=O)C2CCC2)cc1
inactive: [1] | [2] | [3] | [4]

Cc1ccc(NC(=O)c2ccc([N+](=O)[O-])s2)cc1S(=O)(=O)N1CCOCC1
inactive: [1] | [2] | [3] | [4]

O=C1C=CC(=C(c2ccc(O)cc2)c2ccc(O)cc2)C=C1
inactive: [1] | [2] | [3] | [4]

CC(=O)c1cccc(-c2csc3ncnc(Sc4nnnn4C)c23)c1
inactive: [1] | [2] | [3] | [4]

O=C(CCCN1C(=O)/C(=C/c2ccccc2OC(F)F)SC1=S)Nc1cccnc1
inactive: [1] | [2] | [3] | [4]

CCOC(=O)Nc1ccc2c(c1)N(C(=O)CCCl)c1ccccc1[S@]2=O
inactive: [1] | [2] | [3] | [4]

CN(C)CCOc1ccc2c(c1)C(=O)C(=Cc1ncc([N+](=O)[O-])n1C)C2
inactive: [1] | [2] | [3] | [4]

CC[C@@]1(O)C(=O)OCc2c1cc1n(c2=O)Cc2cc3c(CN(C)C)c(O)ccc3nc2-1
inactive: [1] | [2] | [3] | [4]

C#CCN(C[C@H]1[C@H](OC(=O)Nc2c(C)noc2C)[C@H](OC(=O)Nc2c(C)noc2C)C[C@@H](C(=O)OC)[C@H]1C(=O)OC)S(=O)(=O)c1ccc(C)cc1
inactive: [1] | [2] | [3] | [4]

CCc1ccc(CNC(=O)C2CCCN(c3nnc(C)c4c(C)n(-c5ccccc5)nc34)C2)cc1 (stereo not drawn)
inactive: [1] | [2] | [3] | [4]

O=C(NC1CC1)c1ccc2c(c1)C1C3CCC(C3)C1C(c1ccccc1)N2 (stereo not drawn)
inactive: [1] | [2] | [3] | [4]

C[C@H](CO)N1C[C@H](C)[C@@H](CN(C)Cc2ccccc2)OCCCC[C@H](C)Oc2ccc(NC(=O)Nc3ccc(C(F)(F)F)cc3)cc2C1=O
inactive: [1] | [2] | [3] | [4]

O=C(c1nnsc1S(=O)(=O)c1ccc(Cl)cc1)N1CCOCC1
inactive: [1] | [2] | [3] | [4]

O=C(Nc1cccc(Cl)c1)Nc1csc([N+](=O)[O-])c1
inactive: [1] | [2] | [3] | [4]

CCCCCCN1C[C@@H](n2cc(-c3ccc(F)cc3)nn2)[C@H](O)C[C@@H]1c1ccc(Cl)cc1
inactive: [1] | [2] | [3] | [4]

CC(C)c1ccc(/C=C(\c2nc3ccccc3[nH]2)S(=O)(=O)c2ccccc2)cc1
inactive: [1] | [2] | [3] | [4]

O=C(CCCN1C(=O)/C(=C/c2cccc(Br)c2)SC1=S)Nc1cccnc1
inactive: [1] | [2] | [3] | [4]

C[C@@H](NC(=O)c1nc[nH]c1C(=O)N[C@@H](Cc1ccccc1)C(=O)OC(C)(C)C)c1ccccc1
inactive: [1] | [2] | [3] | [4]

O=C(Nc1ccc([N+](=O)[O-])cn1)c1cc(-c2cccc(Br)c2)nc2ccccc12
inactive: [1] | [2] | [3] | [4]

NC(=O)[C@H]1CC2(CC(c3cccc(NC(=O)COc4ccc(Cl)cc4)c3)=NO2)CN1C(=O)C(c1ccccc1)c1ccccc1 (stereo partly drawn)
inactive: [1] | [2] | [3] | [4]

O=C(Nc1nc(-c2cccs2)c(-c2cccs2)s1)C1(c2ccccc2)CC1
inactive: [1] | [2] | [3] | [4]

COc1nn(-c2ccccc2)c(=O)c(Cl)c1Cl
inactive: [1] | [2] | [3] | [4]

CC1=C(C(=O)OC2CCCCC2)C(c2cccnc2)n2ncnc2N1 (stereo not drawn)
inactive: [1] | [2] | [3] | [4]

COc1ccc(O)c(/C=N/NC(=O)c2ccc(N3CCCC3=O)cc2)c1
inactive: [1] | [2] | [3] | [4]

C[C@@H]1CCCCO[C@H](CN(C)Cc2ccncc2)[C@H](C)CN([C@@H](C)CO)C(=O)c2cc(NC(=O)NC3CCCCC3)ccc2O1
inactive: [1] | [2] | [3] | [4]

Cc1ccc(S(=O)(=O)c2nc(S(=O)(=O)c3ccccc3)sc2N2CCN(C)CC2)cc1
inactive: [1] | [2] | [3] | [4]

Cc1cc(Sc2nnc(N)s2)c2ccccc2n1
inactive: [1] | [2] | [3] | [4]

Oc1ccc(C[C@H]2CNC(=S)N2CC2CCCN2C[C@H](Cc2ccccc2)N2C[C@H](Cc3ccc(O)cc3)N(CCc3ccccc3)C2=S)cc1 (stereo partly drawn)
inactive: [1] | [2] | [3] | [4]

CC(C)=CCC/C(C)=C/CNC(=O)C[C@H]1C[C@H](C(=O)N2CCOCC2)[C@@]2(C)c3[nH]c4ccc(Cl)cc4c3CCN2C1=O
inactive: [1] | [2] | [3] | [4]

COc1cccc(/C=N/NC(=O)c2ccc(N3CCCC3=O)cc2)c1
inactive: [1] | [2] | [3] | [4]

O=C(NCc1cccnc1)/C(=C\c1ccc(-c2ccc(Cl)c(Cl)c2)o1)S(=O)(=O)c1ccccc1
inactive: [1] | [2] | [3] | [4]

CCCCn1cnc2c(c(-c3ccccc3)c(-c3ccccc3)n2Cc2ccco2)c1=N
inactive: [1] | [2] | [3] | [4]

COC(C(=O)C(O)C(C)O)C1Cc2cc3cc(OC4CC(OC5CC(O)C(O)C(C)O5)C(O)C(C)O4)c(C)c(O)c3c(O)c2C(=O)C1OC1CC(OC2CC(OC3CC(O)C(OC)C(C)O3)C(O)C(C)O2)C(O)C(C)O1 (stereo not drawn)
inactive: [1] | [2] | [3] | [4]

C=C1C2(C(=O)Nc3ccc(SC(F)F)cc3)CCC(C2)C1(C)C (stereo not drawn)
inactive: [1] | [2] | [3] | [4]

Cc1[nH]nc2nc(SCC(=O)NC3CCCCC3)n(-c3ccc(Br)cc3)c(=N)c12
inactive: [1] | [2] | [3] | [4]

O=C(NCCC1CCCCN1S(=O)(=O)c1ccc(Cl)cc1)C(=O)NCc1ccncc1 (stereo not drawn)
inactive: [1] | [2] | [3] | [4]

O=S(=O)(/C(=C/c1ccc(C(F)(F)F)cc1)c1nc2ccccc2[nH]1)c1ccccc1
inactive: [1] | [2] | [3] | [4]

O=C(C[C@@H]1C[C@H]2c3cc(NS(=O)(=O)c4ccc(F)cc4)ccc3O[C@H]2[C@@H](CO)O1)NCc1ccc(Oc2ccccc2)cc1
inactive: [1] | [2] | [3] | [4]

C=C1C(=O)O[C@@H]2[C@H]1CC[C@H](C)[C@]1(O)CCC(=O)[C@@]21C
inactive: [1] | [2] | [3] | [4]

FC(F)(F)c1nnc2c(Sc3ccc(Cl)cc3)nc3ccccc3n12
inactive: [1] | [2] | [3] | [4]

Cc1ccc(-c2cn3cc(C)ccc3n2)cc1
inactive: [1] | [2] | [3] | [4]

O=C(N/N=C/c1ccc(Cl)c([N+](=O)[O-])c1)c1cc(-c2ccc3c4c(cccc24)CC3)n[nH]1
inactive: [1] | [2] | [3] | [4]

O=C1/C(=C\c2ccc(Cl)c(Cl)c2)CN(C(=O)CCN2CCOCC2)C/C1=C/c1ccc(Cl)c(Cl)c1
inactive: [1] | [2] | [3] | [4]

COc1ccc(S(=O)(=O)Nc2ccc3c(c2)C(=O)N([C@H](C)CO)C[C@H](C)[C@@H](CN(C)S(=O)(=O)c2ccc(C)cc2)OCCCC[C@H](C)O3)cc1
inactive: [1] | [2] | [3] | [4]

Cc1noc(/C=C/c2ccco2)c1S(=O)(=O)N1CCC(C(=O)NC(C)c2ccccc2)CC1 (stereo not drawn)
inactive: [1] | [2] | [3] | [4]

C[C@@H]1CN([C@@H](C)CO)C(=O)c2cc(NC(=O)Nc3ccc(C(F)(F)F)cc3)ccc2O[C@@H](C)CCCCO[C@@H]1CN(C)Cc1ccc2c(c1)OCO2
inactive: [1] | [2] | [3] | [4] | [5] | [6] -5.57% [at 16 µM, active compounds read low] | [7]

Cc1ccc(S(=O)(=O)Nc2ccc3c(c2)C(=O)N([C@H](C)CO)C[C@@H](C)[C@H](CN(C)S(=O)(=O)c2ccccc2)OCCCC[C@H](C)O3)cc1
inactive: [1] | [2] | [3] | [4] | [5] | [6] -31.1% | [7]

CCCC#Cc1ccc([C@H]2[C@H]3CN(S(=O)(=O)Cc4ccccc4)CCCCN3[C@H]2CO)cc1
inactive: [1] | [2] | [3] | [4] | [5] | [6] -34.3% | [7] | [8]

O=C(C[C@@H]1CC[C@H]2[C@@H](COC[C@H](O)CN2C(=O)Nc2ccc(Cl)c(Cl)c2)O1)NCc1ccc(Cl)cc1
inactive: [1] | [2] | [3] | [4] | [5] | [6] -36.1% | [7]

COc1ccc(C(=O)N/N=C/c2ccc(OC)c(CN3CCN(c4ccc(F)cc4)CC3)c2)cc1
inactive: [1] | [2] | [3] | [4]

Cc1ccc(S(=O)(=O)N(C)C[C@H]2OCCCC[C@H](C)Oc3ccc(NS(=O)(=O)c4ccc(Cl)cc4)cc3C(=O)N([C@@H](C)CO)C[C@@H]2C)cc1
inactive: [1] | [2] | [3] | [4] | [5] | [6] 10.8% [at 2.1 µM, active compounds read low] | [7] | [8]

COc1ccc(-c2ccc3c(c2)[C@@H]2[C@@H](CCN2C(=O)NC2CCCCC2)[C@@H](CO)N3C)cc1
inactive: [1] | [2] | [3] | [4] | [5] | [6] -44.1% [at 9 µM, active compounds read low] | [7]

C[C@@H]1CN([C@H](C)CO)C(=O)c2c(c3ccccc3n2C)-c2ccccc2CO[C@@H]1CN(C)S(=O)(=O)c1ccc(C(F)(F)F)cc1
inactive: [1] | [2] | [3] | [4] | [5] | [6] -18.1% [at 16 µM, active compounds read low] | [7] | [8]
